Sampled rows, rich in hits. Any-hit rate of the full collection: about 5.4%.
p53 reactivation: re-activators of mutant p53; H1299 p53-A138V BP100-luciferase reporter, luminescence, 24 h; Potency, µM (doses to about 92.2 µM), for the others: at the top dose activity change, positive = activation, most hits filed as activators; AID 504706; actives 0.063% (n = 320,000); further: potency means the concentration at half of the fitted maximal effect; % of control where 0% means no effect; nearly all actives have a fitted effect of over 45% in size
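p53-null H1299 cells stably carrying temperature-sensitive p53-A138V and a BP100-luciferase reporter were pinned with compounds (4-point, 1:5 series) and held 24 hrs at 37 deg C. Luminescence was read 10 min after detection reagent.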
Six1-Eya2 blk: blocks human Six1 binding to Eya2; Q15475+O00167; AlphaScreen GST-Six1/His-Eya2 binding, biochemical; hits give low values; activity change, % (concentration not given with the values); actives 0.56% (n = 360,000); AID 651725; in the data active means activity change below about -65%; inconclusive means mostly about -30% to -63%; further: on the % scale 0 is the no-effect control and ±100 the full control effect
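AlphaScreen luminescence read after one hour at 37 °C in darkness. Pin-transferred compounds met GST-Six1 and His-Eya2 protein (5X stock 250 nM/500 nM) plus glutathione donor and Ni-chelate acceptor beads (5X, 50 ug/mL).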
RORg inh: inhibitors of mouse ROR gamma transcriptional activity | Potency, µM (highest dose often 53.6 µM), for the others: at the top dose activity change, negative = inhibition, hits mostly inhibitors | AID 2551 | actives 5.4% (n = 310,000) | Drosophila S2 Gal4-RORgamma UAS-luciferase reporter, 20 h; further: potency means the concentration at half of the fitted maximal effect; on the % scale 0 is the no-effect control and ±100 the full control effect; nearly all actives have a fitted effect of over 60% in size
Target sequence (P51450 whole entry, looked up, the tested form may be a part): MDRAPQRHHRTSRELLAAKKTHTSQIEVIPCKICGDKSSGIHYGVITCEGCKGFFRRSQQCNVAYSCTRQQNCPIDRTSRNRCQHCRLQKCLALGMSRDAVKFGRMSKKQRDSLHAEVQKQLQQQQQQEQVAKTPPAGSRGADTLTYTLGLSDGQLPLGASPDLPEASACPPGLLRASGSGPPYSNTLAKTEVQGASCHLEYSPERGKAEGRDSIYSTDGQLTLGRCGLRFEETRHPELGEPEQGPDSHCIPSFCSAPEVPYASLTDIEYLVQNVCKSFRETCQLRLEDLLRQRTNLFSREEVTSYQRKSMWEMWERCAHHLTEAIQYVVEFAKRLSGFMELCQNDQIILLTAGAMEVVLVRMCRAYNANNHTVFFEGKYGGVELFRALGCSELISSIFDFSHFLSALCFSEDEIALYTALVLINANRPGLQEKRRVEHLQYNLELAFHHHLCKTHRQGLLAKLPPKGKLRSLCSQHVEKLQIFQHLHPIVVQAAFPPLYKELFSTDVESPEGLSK
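Compounds are pin-transferred onto Drosophila Schneider cells expressing a copper-inducible Gal4–ROR gamma transactivation domain fusion. After 1 hr, copper sulfate is added to 700 uM final; luciferase is read 20 hr later.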
CtBP-E1A inh: blocks the CtBP interaction with E1A; AlphaScreen GST-E1A/His-CtBP binding, 1536-well; hits give low values; AID 651724; activity change, % (test concentration not listed); actives 0.49% (n = 340,000); in the data active means activity change below about -65%; inconclusive means mostly about -30% to -63%; further: on the % scale 0 is the no-effect control and ±100 the full control effect
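Homogeneous bead-based format: GST-tagged E1A captured on glutathione donor beads, His-tagged CtBP on nickel acceptor beads; compounds precede bead addition by 2 h at 37 °C.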
Gal4-VP16 FLuc: inhibits Gal4-VP16 luciferase reporter, ROR gamma counter-screen | Drosophila S2 Gal4-VP16 UAS-luciferase, luminescence, 20 h | Potency, µM (highest dose often 53.6 µM), without a hit: top-dose activity, negative = inhibition, hits mostly inhibitors | actives 3.5% (n = 310,000);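 further: Gal4-VP16 expression switched on by copper sulfate through the metallothionein promoter; potency means the concentration at half of the fitted maximal effect; on the % scale 0 is the no-effect control and ±100 the full control effect; nearly all actives have a fitted effect of over 50% in size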
Numbers without * were called inactive; u = inconclusive; x = no result given; [ ] = dose if it differs, or a comment. Unless noted, the call rests on the fitted dose curve; in most records, active means well fitted curve in the direction sought with a large enough effect; inconclusive means small, poorly fitted or top-dose-only effect, or another doubt; inactive means no such curve, though single readings can be large; an effect the other way counts as inactive or inconclusive.

SMILES	p53 reactivation	Six1-Eya2 blk	RORg inh	CtBP-E1A inh	Gal4-VP16 FLuc
COc1cc2[nH]c(=S)n(CC3CCCO3)c(=O)c2cc1OC (configuration not stated)	2.0%	-3.8	u	-1.0	u
O=C(C1CCC(CNS(=O)(=O)c2cccs2)CC1)N1CCCCC1 (configuration not stated)	0.4%	-11.5	-8.1%	0.0	3.5%
CC1CCN(C(=O)c2[nH]cnc2C(=O)N[C@@H](CCCCNC(=O)OC(C)(C)C)C(=O)OC(C)(C)C)CC1	-7.7%	18.1	-44.9%	7.0	-20.4%
CN(CCO)C1=CC(=O)CC(C)(C)C1	3.1%	5.4	-17.9%	5.3	0.6%
Cc1ccc(-n2c(CC#N)n[nH]c2=S)c(C)c1	-2.3%	4.7	-40.8%	4.7	-11.3%
Cc1sc2nc(SCc3ccc(C(=O)O)cc3)n(Cc3ccco3)c(=O)c2c1C	-3.4%	-5.7	7.6%	-3.1	-19.1%
COc1cc(/C=C2/SC(=S)N(CC(=O)Nc3nc4ccccc4s3)C2=O)cc(OC)c1OC	7.6%	-13.2	10µM*	1.5	-1.8%
CC(C)C(=O)NCCc1nc2ccccc2n1CCc1ccccc1	-1.5%	20.4	-21.7%	0.0	-2.2%
C/C(=N/NC(=O)c1ccccc1O)c1ccc(N2C(=O)C3CCCCC3C2=O)cc1 (configuration not stated)	5.6%	-7.7	12.6µM*	-1.7	u
O=C(/C=C/c1cccs1)Nc1cccc(NC(=O)/C=C/c2cccs2)n1	u	0.0	u	-2.6	-24.7%
Nc1cc(Cl)ccc1C(=O)OCC(=O)NCC1CCCO1 (configuration not stated)	13.5%	-1.0	x	-0.3	x
S=C1NC2(CCCCC2)NN1c1ccccc1	7.2%	7.7	u	8.2	1.9%
O=C(Nc1nc(-c2ccc(Cl)s2)cs1)c1ccco1	2.1%	-7.6	-29.1%	6.5	17.4%
CCNc1nc(SC(C(C)=O)C(C)=O)nc(N(C)C)n1	-4.9%	5.4	5.01µM*	5.1	-26.9%
CC(C)=NNc1nc(-c2ccccc2)c(C)s1	-3.9%	-7.7	11.2µM*	-12.0	-25.8%
O=C1N/C(=N\N=C\c2cccs2)SC1Cc1cccc(Cl)c1 (configuration not stated)	-3.5%	0.5	0.501µM*	1.4	0.708µM*
COc1ccc(CCNC(=O)c2ccccc2)cc1	18.5%	0.6	23.4%	1.4	8.4%
COc1cc(OC)cc(C(=O)Oc2ccc(/C=N/Nc3nc4ccccc4s3)cc2OC)c1	u	-20.0	10µM*	-12.9	-22.6%
Cc1c(C(=O)N/N=C/c2ccc(N(C)C)cc2)[nH]c2ccc(Cl)cc12	0.5%	3.0	6.31µM*	2.9	u
Cc1cc2ncn(-c3ncnc4scc(-c5ccccc5)c34)c2cc1C	-1.8%	-6.6	5.62µM*	-6.3	-25.0%
O=C(N/N=C/c1ccc([N+](=O)[O-])o1)c1cc(-c2ccncc2)nc2ccccc12	1.6%	-10.2	-19.0%	-7.8	-13.7%
COc1ccc(C2C3=C(N=C4SCC(=O)N42)c2ccccc2CC3)cc1OC (configuration not stated)	-8.8%	-14.0	-4.2%	-9.5	13.7%
Cc1ccc(/C=N/Nc2nncc(-c3ccccc3)n2)o1	2.8%	-14.7	8.91µM*	-2.9	12.6µM*
CN1c2ccccc2C(O)=C(C(=S)Nc2ccccc2)S1(=O)=O	-1.8%	1.7	u	-13.3	u
Cc1ccc(C(C)NC(=S)NCc2ccc(F)cc2)c(C)c1 (configuration not stated)	8.0%	-3.6	2.51µM*	1.8	4.47µM*
SMILES	p53 reactivation	Six1-Eya2 blk	RORg inh	CtBP-E1A inh	Gal4-VP16 FLuc
CCOc1ccc(OCc2ccc(C(=O)Nc3cccnc3)o2)cc1	-3.9%	-0.3	21.7%	-4.2	-8.0%
CCC/C=N/Nc1nc2ccccc2s1	4.8%	-8.9	11.2µM*	-7.4	u
CC(=O)c1c(C)[nH]c(C(=O)Nc2ccc(S(=O)(=O)N(C)C)cc2)c1C	-4.4%	4.7	0.224µM*	-21.0	1.0%
Nc1cc2[nH]c(=O)c3ccccc3c2cc1[N+](=O)[O-]	x	-72.0*	x	-72.2*	x
O=C1C2CC=CCC2C(=O)N1c1ccc(NCCc2cccc(F)c2)c([N+](=O)[O-])c1 (configuration not stated)	13.1%	-13.9	u	-14.9	-17.1%
C=CCNC(=S)Nc1sc2c(c1C(=O)OCC)CC(C)(CC)OC2 (configuration not stated)	u	0.9	2.82µM*	-1.0	u
O=C(c1ccncc1)N1CCC2(CC1)CCN(C(c1ccccc1)c1ccccc1)CC2	x	x	3.7%	x	0.9%
CCc1nnc(NC(=O)c2cc(-c3ccccc3)nn2-c2ccccc2)s1	-3.9%	-3.2	10µM*	-1.7	u
Cc1[nH]c(C)c(C(=O)/C=C/c2ccc([N+](=O)[O-])cc2)c1C	x	-2.6	1.12µM*	x	u
O=C(O)c1cc(NC(=O)c2ccc3c(c2)C(=O)N(Cc2cccnc2)C3=O)cc(C(=O)O)c1	0.0%	2.2	0.2%	0.5	-11.1%
Cc1c(Cl)cccc1N=Cc1ccc([N+](=O)[O-])s1	-12.6%	-67.2*	u	u	20µM*
C/C(=N\NC(=S)Nc1cccc(C)c1)c1cccc(N)c1	10.5%	-16.3	4.47µM*	1.6	3.16µM*
O=[N+]([O-])c1cccc(/C([O-])=C(/C(=S)Nc2ccccc2)[n+]2ccccc2)c1	15.4%	-5.2	-29.1%	-13.2	u
Cc1ccc(Cl)cc1N1CCN(C(=O)Cc2csc(Nc3nc(=S)[nH]c4ccccc34)n2)CC1	-1.8%	-16.8	0.631µM*	-15.2	3.55µM*
O=C(NNc1ncc(C(F)(F)F)cc1Cl)c1ccc(Cl)c(Cl)c1	-5.2%	5.4	11.2µM*	7.8	u
Cc1ccc([N+](=O)[O-])cc1NC(=O)c1ccccc1	9.5%	-5.8	11.0%	-2.1	-13.4%
O=S1(=O)CC(N2CCCCC2)C1CN1CCCCC1 (configuration not stated)	x	8.3	x	-9.7	x
COc1ccc(Cc2n[nH]c(=S)o2)cc1	-0.5%	3.1	9.3%	-4.5	-1.7%
COc1ccccc1N(Cc1ccccc1)S(=O)(=O)c1cccc(C(=O)Nc2ccc(C)cn2)c1	-9.7%	-10.9	x	-1.2	x
Cc1ccn2c(c1)nc(=S)n2C(=O)c1ccccc1	x	-4.0	3.98µM*	-4.7	2.51µM*
COc1ccc(-n2c(=O)c(CCc3ccccc3)nc3cncnc32)cc1	x	x	-12.0%	x	7.7%
COc1cccc([C@H](O)Cn2cc(-c3cccc(CON=C(C)C)c3)nn2)c1	x	x	-4.4%[10 µM]	x	-5.3%[10 µM]
Cc1ccc(O)c(N=Nc2nccs2)c1	u	-70.6*	x	u	x
COc1ccc(Cn2c(=S)[nH]c3cc(OC)c(OC)cc3c2=O)cc1	2.0%	27.4	3.55µM*	-17.1	u
O=C(NCC1CCCO1)Nc1ccccc1 (configuration not stated)	4.4%	5.5	-0.5%	3.6	4.2%
COC(CC(=O)NNC(=S)Nc1ccc(Cl)cc1)OC	-7.7%	-4.6	u	-1.9	u
Cc1cc(/C=N/n2c(COc3ccccc3C)nc3ccccc3c2=O)c(O)c([N+](=O)[O-])c1	u	-67.8*	14.1µM*	-73.0*	35.5µM*
CC(Oc1ccc(Cl)cc1Cl)c1nc(-c2ccc(NC(=O)c3ccccn3)cc2)no1 (configuration not stated)	u	4.4	u	8.9	19.9%
S=C(Nc1cccc2ccccc12)Nc1cccc2ccccc12	x	-15.4	x	-11.2	x
Cc1nn(-c2ccccc2)c(Cl)c1C(=O)NC1CCCCC1	2.1%	2.4	19.0%	6.0	3.2%
